# This is a sample that favours compounds with a hit; in the whole collection about 3.1% have one here.
# PMP22 txn – modulates PMP22 transcription in S16 Schwann cells. S16 Pmp22-F2sN Schwann cells, FLuc/NLuc coincidence luminescence, 24 h. Potency, µM (doses to about 57.5 µM), for the others: top-dose activity change, negative = inhibition, usual class: inhibitors. 2% of 43,000 active. AID 1508649; active = clear falling dose curves in both reporters; inconclusive = both reporters move, but less clearly or upward; inactive = either reporter flat; the % is the NLuc reporter signal; also: potency is read from the fitted curve at half-maximal effect; % is scaled to controls: 0 for no effect and ±100 for the full control effect
#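 Transcriptional readout in edited S16(c9) cells: two luciferases reported from the Pmp22 locus, measured in turn after 24 h compound incubation.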
# p53null 39C kill – p53 null cell cytotoxicity, nonpermissive temperature; H1299 p53-null (neo) cells, 39C, ATPlite viability, 24 h; Potency, µM (series often up to 46.1 µM), inactives show at the highest dose activity, negative = cell killing, actives largely listed as cytotoxic; 0.97% of 55,000 active; AID 904;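 also: potency is read from the fitted curve at half-maximal effect; 0% = DMSO only and -100% = full killing by 100 µM tamoxifen; nearly all actives have a fitted effect of over 50% in size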
#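 Temperature-shift cytotoxicity format: compound titrations on p53-null or A138V-expressing H1299 cells held 24 hr at 39C, cell ATP then measured, AC50 from Hill model.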
# S16 F2sN tox – toxic to S16 Pmp22-F2sN Schwann cells; S16 Pmp22-F2sN Schwann cells viability, CellTiter-Glo, 24 h; Potency, µM (doses to about 57.5 µM), for the others: at the highest dose activity change, negative = cytotoxicity, most hits filed as cytotoxic; 0.48% of 43,000 active; AID 1508642; also: potency is read from the fitted curve at half-maximal effect; % is scaled to controls: 0 for no effect and ±100 for the full control effect; nearly all actives have a fitted effect of over 65% in size
#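 S16 Pmp22-F2sN Schwann cells (500-1,000/well) in phenol-red-free DMEM with 10% FBS received 23 nL compound by pin tool for 24 h at 37 °C. Viability was then read as CellTiter-Glo luminescence after 15 min at room temperature.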
# pS6 MEF inh – reduces mTORC1 signaling in Tsc2 and p53 null MEF cells | Potency, µM (titrated, usually from 38.3 µM), inactives show at the top dose activity change, negative = inhibition, most hits filed as inhibitors | 0.78% of 44,000 active | Tsc2-/- p53-/- MEF, phospho-rpS6 immunofluorescence/PI, 24 h | AID 493208;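 also: potency is read from the fitted curve at half-maximal effect; plate controls were DMSO for no effect and rapamycin for full effect; nearly all actives have a fitted effect of over 50% in size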
#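 Compounds act on Tsc2-/-, p53-/- fibroblasts carrying an empty vector for 24 h before fixation and dual staining for phospho-S6 and DNA (propidium iodide). Values are percentages of cells above a rapamycin-defined pS6/PI threshold.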
# OvCa metastasis – blocks SKOV3ip1 adhesion and invasion in omental model | SKOV3ip1-GFP adhesion/invasion on 3D omental model, fluorescence | Potency, µM (series often up to 45.8 µM), for inactives: top-dose activity change, negative = inhibition, hits mostly inhibitors | 0.1% of 46,000 active;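 also: potency is read from the fitted curve at half-maximal effect; plate controls were DMSO wells for no effect and tomatine positive control wells for full effect; nearly all actives have a fitted effect of over 65% in size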
#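 Primary human omental fibroblast/mesothelial 3D culture pre-formed 48 h. SKOV3ip1-GFP cells added with compounds (0.36-46 umol/L), incubated 2 h RT/16 h 37 C, fixed; GFP cells quantified at 488/509 nm.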
# p53null 32C kill – selectivity test: cytotoxicity in p53 null cells, permissive temperature; Potency, µM (highest dose often 46.1 µM), without a hit: at the top dose activity change, negative = cytotoxicity, most hits filed as cytotoxic; 0.62% of 55,000 active; H1299-neo p53 null cells, ATP luminescence, 24 h, 32C;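 also: potency is read from the fitted curve at half-maximal effect; 0% = DMSO only and -100% = full killing by 100 µM tamoxifen; nearly all actives have a fitted effect of over 55% in size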
#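 H1299-neo, 600 cells/well; overnight 37C; cpd up to 46 uM, 24 h at 32C; ATPlite luminescence after 20 min RT; normalized to DMSO (0%) and tamoxifen 100 uM (100% kill); Hill-fit AC50.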
# NLuc saturating – counter-screen for PMP22 expression modulators: NanoLuc inhibition, saturating substrate; shares compounds with PMP22 txn; Secreted NLuc enzyme (filtered S16 cell medium), Nano-Glo luminescence; Potency, µM (series often up to 57.5 µM), without a hit: at the highest dose activity change, negative = inhibition, actives largely listed as inhibitors; 4% of 690 active; AID 1508638; also: potency is read from the fitted curve at half-maximal effect; % is scaled to controls: 0 for no effect and ±100 for the full control effect
# NLuc Km counter – NanoLuc inhibition at Km substrate, PMP22 artifact check; shares compounds with PMP22 txn; secreted NLuc enzyme, coelenterazine luminescence, Km conditions; Potency, µM (top dose mostly 57.5 µM), inactives show at the top dose activity change, negative = inhibition, usual class: inhibitors; 5% of 690 active; also: potency is read from the fitted curve at half-maximal effect; % is scaled to controls: 0 for no effect and ±100 for the full control effect
# FLuc ctr PMP22 – firefly luciferase enzyme inhibition artifact for PMP22 screen; 690 tested, under 10 active; shares compounds with PMP22 txn; Potency, µM (doses to about 57.5 µM), inactives show top-dose activity, negative = inhibition, most hits filed as inhibitors; purified P. pyralis FLuc, luminescence, 10 min; also: % of control where 0% means no effect
# Target sequence (P08659 whole entry, looked up): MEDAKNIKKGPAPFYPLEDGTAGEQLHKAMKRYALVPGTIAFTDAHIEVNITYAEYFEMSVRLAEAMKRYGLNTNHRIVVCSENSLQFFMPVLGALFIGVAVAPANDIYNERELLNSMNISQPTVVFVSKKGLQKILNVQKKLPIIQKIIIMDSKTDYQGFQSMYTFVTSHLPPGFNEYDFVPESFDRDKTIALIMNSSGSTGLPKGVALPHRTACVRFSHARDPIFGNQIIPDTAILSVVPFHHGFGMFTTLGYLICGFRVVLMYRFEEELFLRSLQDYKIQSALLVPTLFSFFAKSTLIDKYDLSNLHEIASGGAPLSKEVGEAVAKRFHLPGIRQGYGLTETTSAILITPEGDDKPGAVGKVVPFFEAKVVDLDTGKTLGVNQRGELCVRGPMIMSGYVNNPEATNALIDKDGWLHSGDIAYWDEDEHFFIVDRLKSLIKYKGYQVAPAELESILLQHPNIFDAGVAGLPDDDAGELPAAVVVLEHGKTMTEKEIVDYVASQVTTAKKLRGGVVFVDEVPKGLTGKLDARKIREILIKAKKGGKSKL
# S16 F2sN tox cnf – confirmation of cytotoxicity in S16 Pmp22-F2sN Schwann cells (luciferase reporters placed in the Pmp22 gene); Potency, µM (doses to about 57.5 µM), for inactives: at the highest dose activity change, negative = viability loss, hits mostly cytotoxic; AID 1508641; 7% of 690 active; S16 Schwann cells viability, CellTiter-Glo ATP luminescence, 24 h; shares compounds with PMP22 txn; also: potency is read from the fitted curve at half-maximal effect; % is scaled to controls: 0 for no effect and ±100 for the full control effect
# PMP22 txn conf – confirmation of modulators of PMP22 gene transcription in S16 cells. 22% of 690 active. S16 Schwann cells Pmp22-F2sN, dual luciferase, 24 h. Potency, µM (highest dose often 57.5 µM), without a hit: at the highest dose activity change, negative = inhibition, usual class: inhibitors. shares compounds with PMP22 txn; active = clear falling dose curves in both reporters; inconclusive = both reporters move, but less clearly or upward; inactive = either reporter flat; the % is the FLuc reporter signal; also: potency is read from the fitted curve at half-maximal effect
# Active calls of the source: *; ? = inconclusive; · = no result given. Unless noted, calls follow the shape of the dose curve; as a rule, active = well fitted curve in the direction sought with a large enough effect; inconclusive = small, poorly fitted or top-dose-only effect, or another doubt; inactive = no such curve, though single readings can be large; an effect the other way counts as inactive or inconclusive.
SMILES,PMP22 txn,p53null 39C kill,S16 F2sN tox,pS6 MEF inh,OvCa metastasis,p53null 32C kill,NLuc saturating,NLuc Km counter,FLuc ctr PMP22,S16 F2sN tox cnf,PMP22 txn conf
CCc1c(C(=O)C(N)=O)c2c(OCC(=O)O)cccc2n1Cc1ccccc1,·,·,·,·,9.0%,·,·,·,·,·,·
Cc1nn2c(=O)cc(COC(=O)c3ccccc3NC(=O)c3cccs3)nc2s1,7.13µM*,?,-8.3%,0.0%,11.0%,-1.8%,-4.3%,2.2%,-2.8%,9.3%,31.7%
Cc1oc(-c2cccc(Cl)c2)nc1CN1CCC(C(=O)NCCCN2CCN(c3cccc(Cl)c3)CC2)CC1,11.9µM*,?,?,0.1%,0.6%,-5.0%,?,?,3.6%,27.3µM*,?
O=C(OCc1cc(=O)n2nc(C3CC3)sc2n1)c1ccc(NC(=O)c2ccccc2Cl)cc1,?,-10.0%,6.1%,5.2%,-2.7%,?,·,·,·,·,·
Cc1oc(-c2ccc(Cl)cc2)nc1CN1CCC(C(=O)NCCCN2CCN(c3cccc(Cl)c3)CC2)CC1,13.4µM*,25.1µM*,?,?,-3.9%,-5.5%,?,?,-9.2%,17.2µM*,10.3µM*
Cc1ccc(NC(=O)N(Cc2ccc3c(c2)OCO3)C2CCN(Cc3ccccc3)CC2)cc1C,14.1µM*,-23.8%,?,?,?,-5.2%,-11.7%,?,-1.7%,?,?
